The supplement of paper PMC13094657
± gives the standard deviation of the averaged measurements.

Key:
MDA-MB-231 [1] = experiment: cell viability relative to vehicle unstimulated control (fraction); higher = more viable cells; settings: pre-treatment time: 18 h then 24 h IFNg/TNF
MDA-MB-231 [2] = experiment: kynurenine production, fold change vs DMSO IFNg/TNF control; higher = more kynurenine produced (less inhibition); settings: pre-treatment time: 18 h then 24 h IFNg/TNF
In short: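 MDA-MB-231 cells were seeded in 96-well plates at 7 × 10^4/well and, 24 h later, pre-treated for 18 h with each natural product in 0.1% DMSO. They were then stimulated for 24 h at 37°C with IFNγ (1 U/ml) and TNF (6.25 ng/ml). Supernatants were treated with trichloroacetic acid and p-dimethylaminobenzaldehyde and read at 492 nm against 0–100 μM standards. Kynurenine production is expressed as fold change over cytokine-stimulated vehicle wells on the same plate and, in the first screening round, averaged across duplicate plates.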
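Wherever cell viability relative to vehicle unstimulated control is given: viability of the cells left after supernatant collection, read with Deep Blue dye added for 4 h, as absorbance at 570 nm minus 600 nm.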

| Structure (SMILES) | cell viability (MDA-MB-231 [1]) | kynurenine production (MDA-MB-231 [2]) |
| --- | --- | --- |
| C[C@H]1[C@H](C)CC[C@]2(C(=O)O)CC[C@]3(C)C(=CC[C@@H]4[C@@]5(C)C[C@@H](O)[C@H](O)C(C)(C)[C@@H]5CC[C@]43C)[C@H]12 [Corosolic acid] (compound dose: 10 uM) | 1.07 ± 0.16 | 1.19 ± 0.13 |
| COC(=O)C1=CO[C@@H](O[C@@H]2O[C@H](CO)[C@@H](O)[C@H](O)[C@H]2O)[C@@H]2[C@@]3(C)O[C@H]3[C@@H](O)[C@]12O [Sesamoside] (compound dose: 10 uM) | 0.9746 ± 0.0057 | 0.928 ± 0.12 |
| CC12CCC(CC1=O)C2(C)C (stereo not drawn) [(+)-Camphor] (compound dose: 10 uM) | 1 ± 0.016 | 0.98 ± 0.25 |
| CC(=O)O[C@@H]1CC[C@@]2(C)[C@@H](CC[C@]3(C)[C@@H]2C(=O)C=C2[C@@H]4[C@@H](C)[C@H](C)CC[C@]4(C)CC[C@]23C)[C@@]1(C)C(=O)O (compound dose: 10 uM) | 1.03 ± 0.031 | 1.06 ± 0.062 |
| C=C(C)[C@@H]1CC[C@]2(C)CC[C@]3(C)[C@H](CC[C@@H]4[C@@]5(C)CCC(=O)C(C)(C)[C@@H]5CC[C@]43C)[C@@H]12 [Lupenone] (compound dose: 10 uM) | 0.9789 ± 0.0076 | 0.898 ± 0.16 |
| C/C=C(/C)C(=O)O[C@H]1C(C)=C[C@]23C(=O)[C@@H](C=C(CO)[C@@H](O)[C@]12O)[C@H]1[C@@H](C[C@H]3C)C1(C)C [Ingenol Mebutate] (compound dose: 10 uM) | 1.01 ± 0.026 | 0.691 ± 0.18 |
| COC(=O)C1=CO[C@@H](O[C@@H]2O[C@H](CO)[C@@H](O)[C@H](O)[C@H]2O)[C@H]2[C@@H]1[C@H](O)C[C@]2(C)OC(C)=O [Barlerin] (compound dose: 10 uM) | 1.01 ± 0.02 | 0.884 ± 0.11 |
| CC(C)=CCCC(C)CCO (stereo not drawn) [Citronellol] (compound dose: 10 uM) | 1.03 ± 0.057 | 0.845 ± 0.25 |
| C=C(CC[C@@H](C(=O)O)[C@H]1[C@H](O)C[C@@]2(C)C3=C(CC[C@]12C)[C@@]1(C)CC[C@H](OC(C)=O)C(C)(C)[C@@H]1CC3)C(C)C [Pachymic acid] (compound dose: 10 uM) | 0.862 ± 0.1 | 0.872 ± 0.093 |
| Cc1ccc(C(C)C)cc2c(C)ccc1-2 [Guaiazulene] (compound dose: 10 uM) | 1.1 ± 0.013 | 0.915 ± 0.21 |
| C[C@]1(O)C[C@@H](O)[C@]2(O)C=CO[C@@H](O[C@H]3O[C@H](CO)[C@@H](O)[C@H](O)[C@H]3O)[C@@H]21 [Harpagide] (compound dose: 10 uM) | 1.02 ± 0.016 | 0.747 ± 0.068 |
| CC1(C)CC[C@]2(C(=O)O[C@@H]3O[C@H](CO)[C@@H](O)[C@H](O)[C@H]3O)CC[C@]3(C)C(=CC[C@@H]4[C@@]5(C)CC[C@H](O[C@@H]6O[C@H](C(=O)O)[C@@H](O)[C@H](O)[C@H]6O[C@H]6OC[C@@H](O)[C@H](O)[C@H]6O)C(C)(C)[C@@H]5CC[C@]43C)[C@@H]2C1 [Pseudoginsenoside RT1] (compound dose: 10 uM) | 0.9758 ± 0.0023 | 0.988 ± 0.14 |
| Cc1coc2c1C(=O)C(=O)c1c-2ccc2c(C)cccc12 [Tanshinone I] (compound dose: 2 uM) | 0.921 ± 0.029 | 0.643 ± 0.14 |
| CC(CC(=O)C[C@@H](C)[C@H]1CC(=O)[C@@]2(C)C3=C(C(=O)C[C@]12C)[C@@]1(C)CC[C@H](O)C(C)(C)[C@@H]1C[C@@H]3O)C(=O)O (stereo partly drawn) [Ganoderic acid B] (compound dose: 10 uM) | 0.95 ± 0.032 | 0.774 ± 0.18 |
| CC(C)=CCC[C@@](C)(O)[C@H]1CC[C@]2(C)[C@@H]1[C@H](O)C[C@@H]1[C@@]3(C)CC[C@H](O[C@@H]4O[C@H](CO)[C@@H](O)[C@H](O)[C@H]4O[C@@H]4O[C@H](CO)[C@@H](O)[C@H](O)[C@H]4O[C@@H]4OC[C@@H](O)[C@H](O)[C@H]4O)C(C)(C)[C@@H]3CC[C@]12C [Notoginsenoside Ft1] (compound dose: 2 uM) | 0.899 ± 0.026 | 0.86 ± 0.16 |
| CC(=O)O[C@H]1C(=O)[C@@]2(C)[C@H]([C@H](OC(=O)c3ccccc3)[C@]3(O)C[C@H](OC(=O)[C@H](O)[C@@H](NC(=O)c4ccccc4)c4ccccc4)C(C)=C1C3(C)C)[C@]1(OC(C)=O)CO[C@@H]1C[C@@H]2O [Paclitaxel] (compound dose: 10 uM) | 0.827 ± 0.035 | 0.317 ± 0.017 |
| C=C1C=CC(C(C)C)CC1 (stereo not drawn) [β-Phellandrene] (compound dose: 10 uM) | 0.99 ± 0.038 | 0.832 ± 0.18 |

| Structure (SMILES) | cell viability (MDA-MB-231 [1]) | kynurenine production (MDA-MB-231 [2]) |
| --- | --- | --- |
| CC(=O)OCC1=COC(OC(C)=O)C2C(C)CCC12 (stereo not drawn) [Teucrein] (compound dose: 10 uM) | 0.889 ± 0.026 | 0.842 ± 0.086 |
| C[C@@H]1O[C@@H](O[C@@H]2[C@H](O)[C@@H](O)[C@H](O[C@H]3CC[C@@]4(C)C(CC[C@]5(C)C4C=C[C@]46OC[C@@]7(CCC(C)(C)CC74)[C@@H](O)C[C@]65C)C3(C)C)O[C@@H]2CO[C@@H]2O[C@H](CO)[C@@H](O)[C@H](O)[C@H]2O)[C@H](O)[C@H](O)[C@H]1O (stereo partly drawn) [Saikosaponin C] (compound dose: 10 uM) | 0.928 ± 0.063 | 1.13 ± 0.18 |
| CC(C)=CCC[C@](C)(O[C@@H]1O[C@H](CO)[C@@H](O)[C@H](O)[C@H]1O)[C@H]1CC[C@]2(C)[C@@H]1[C@H](O)C[C@@H]1[C@@]3(C)CC[C@H](O[C@@H]4O[C@H](CO)[C@@H](O)[C@H](O)[C@H]4O[C@@H]4O[C@H](CO)[C@@H](O)[C@H](O)[C@H]4O)C(C)(C)[C@@H]3CC[C@]12C [Ginsenoside Rd] (compound dose: 10 uM) | 1 ± 0.022 | 0.778 ± 0.17 |
| COc1ccc(-c2cc(=O)c3c(O)c(OC)c(O[C@@H]4O[C@H](CO[C@@H]5O[C@@H](C)[C@H](O)[C@@H](O)[C@H]5O)[C@@H](O)[C@H](O)[C@H]4O)cc3o2)cc1 [Pectolinarin] (compound dose: 10 uM) | 0.833 ± 0.26 | 0.907 ± 0.2 |
| CC(C)=CCC[C@H](C)CC=O [(S)-(-)-Citronellal] (compound dose: 10 uM) | 1.04 ± 0.05 | 1.14 ± 0.18 |
| CC(C)=CCC/C(C)=C/CC/C(C)=C/CO [Farnesol] (compound dose: 10 uM) | 0.994 ± 0.062 | 0.939 ± 0.2 |
| C=C1C(=O)O[C@@H]2CC(C)=C([C@@H](C)CCCOC(C)=O)[C@@H](O)[C@H]12 [Inulicin] (compound dose: 10 uM) | 0.912 ± 0.096 | 1.16 ± 0.15 |
| CC(=O)O[C@]12C[C@H](C)[C@H](OC(=O)/C=C/c3ccccc3)[C@@H]1/C=C(/CO)CC[C@H]1[C@@H](/C=C(\C)C2=O)C1(C)C [Euphorbia factor L22] (compound dose: 10 uM) | 1.11 ± 0.047 | 0.964 ± 0.092 |
| CC(C)=CCCC1(C)CCC2(C)C3CCC4(C)C(C)C(=O)CCC4C3(C)CCC2(C)C1 (stereo not drawn) [Shionone] (compound dose: 10 uM) | 1.02 ± 0.0034 | 0.776 ± 0.11 |
| CCCCCC(=O)O[C@@H]1[C@@H](C)[C@@]2(O)[C@@H](C=C(CO)C[C@]3(O)C(=O)C(C)=C[C@@H]23)[C@@H]2C(C)(C)[C@]12OC(=O)CCCCC [Phorbol 12, 13-Dihexanoate] (compound dose: 10 uM) | 1.05 ± 0.076 | 0.896 ± 0.056 |
| CC1(C)[C@@H](O[C@H]2O[C@H](C(=O)O)[C@@H](O)[C@H](O)[C@H]2O[C@@H]2O[C@H](C(=O)O)[C@@H](O)[C@H](O)[C@H]2O)CC[C@]2(C)[C@H]3C(=O)C=C4[C@@H]5C[C@@](C)(C(=O)O)CC[C@]5(C)CC[C@@]4(C)[C@]3(C)CC[C@@H]12 [Ammonium glycyrrhizinate] (compound dose: 10 uM) | 0.952 ± 0.033 | 0.801 ± 0.2 |
| C[C@H]1[C@H](C)CC[C@]2(C(=O)O[C@@H]3O[C@H](CO[C@@H]4O[C@H](CO)[C@@H](O[C@@H]5O[C@@H](C)[C@H](O)[C@@H](O)[C@H]5O)[C@H](O)[C@H]4O)[C@@H](O)[C@H](O)[C@H]3O)CC[C@]3(C)C(=CC[C@@H]4[C@@]5(C)C[C@@H](O)[C@H](O)[C@@](C)(CO)[C@@H]5[C@H](O)C[C@]43C)[C@H]12 [Madecassoside] (compound dose: 10 uM) | 1.03 ± 0.042 | 0.817 ± 0.099 |
| C/C=C(\C)C(=O)O[C@H]1[C@H](O)[C@]2(COC(C)=O)[C@@H](O)C[C@]3(C)C(=CC[C@@H]4[C@@]5(C)CC[C@H](O[C@@H]6O[C@H](C(=O)O)[C@@H](O)[C@H](O)[C@H]6O)[C@@](C)(CO)[C@@H]5CC[C@]43C)[C@@H]2CC1(C)C [Gymnemic acid I] (compound dose: 10 uM) | 1.1 ± 0.017 | 1.43 ± 0.11 |
| CC(C)=CCC[C@](C)(O[C@@H]1O[C@H](CO[C@@H]2O[C@H](CO)[C@@H](O)[C@H](O)[C@H]2O)[C@@H](O)[C@H](O)[C@H]1O)[C@H]1CC[C@]2(C)[C@@H]1[C@H](O)C[C@@H]1[C@@]3(C)CC[C@H](O[C@@H]4O[C@H](CO)[C@@H](O)[C@H](O)[C@H]4O[C@@H]4O[C@H](CO)[C@@H](O)[C@H](O)[C@H]4O)C(C)(C)[C@@H]3CC[C@]12C [Ginsenoside Rb1] (compound dose: 10 uM) | 1.02 | 1.08 ± 0.11 |
| CC(C)=CCCC(C)(OC1OC(CO)C(O)C(O)C1O)C1CCC2(C)C1C(O)CC1C3(C)CC(O)C(OC4OC(CO)C(O)C(O)C4OC4OC(CO)C(O)C(O)C4O)C(C)(C)C3CCC12C (stereo not drawn) [Gypenoside XLVI] (compound dose: 10 uM) | 1.03 ± 0.27 | 0.812 ± 0.16 |
| C=C1C(=O)O[C@H]2[C@H]1CCC(C)=C1CC[C@@](C)(O)[C@@H]12 [Micheliolide] (compound dose: 10 uM) | 0.904 ± 0.063 | 0.591 ± 0.11 |
| C[C@H](CC[C@@H](O[C@@H]1O[C@H](CO[C@@H]2O[C@H](CO)[C@@H](O)[C@H](O)[C@H]2O)[C@@H](O)[C@H](O)[C@H]1O[C@@H]1O[C@H](CO)[C@@H](O)[C@H](O)[C@H]1O)C(C)(C)O)[C@H]1CC[C@@]2(C)[C@@H]3CC=C4[C@@H](CC[C@H](O[C@@H]5O[C@H](CO[C@@H]6O[C@H](CO)[C@@H](O)[C@H](O)[C@H]6O)[C@@H](O)[C@H](O)[C@H]5O)C4(C)C)[C@]3(C)[C@H](O)C[C@]12C [Mogroside V] (compound dose: 10 uM) | 0.989 ± 0.021 | 0.968 ± 0.19 |
